Measured values taken from article PMC12864922, “TDP-43 directly inhibits mRNA accumulation in neurites through modulation of mRNA stability”.
Over roughly 9,900 sequences, “r (bound/input frequency ratio)” has its median near 0.7; the highest 2% begin near 6.5. Shown is part of a subset that was picked to be rich in the highest values.

B1: ENSMUSG00000042529.429|Kcnj12|20:25;182:186 (ssRNA)
RNA: GGGAGUUCUACAGUCCGACGAUCGCUUCGAUAUCCGCAUGCUAAUGUCAGUGGCUUGGGUGCACACACGAGAGAGAGAGAGAGAGAGAGAGAGAGAGAGAGAGAGAGAGAGAGAGAGAGCUGCACAGGAUGAAGCAGCUGCCCUGAGCCCAUCUGGUGCUGUGCACCUGGUCCUUGUCCAGCCGAGGGCCUGGGGGCAGAAGAACACACCAUAGGGAGGCCCUUCAUACGGUGUCUGCCCUAUGUGAGGUCAUAGAAUGUUAAAUCUAUUUUAAACGGUGAAACUGGAGAAUUUUCAUGUUAUCUCUUGCGGUCGCACUAGUGUGGAAUUCUCGGGUGUCAAGG
B2: ENSMUSG00000061578.155|Ksr2 (ssRNA)
RNA: GGGAGUUCUACAGUCCGACGAUCGCUUCGAUAUCCGCAUGCUAUAUGCAUGAUGGGUUACAUGGGUGUGUGUGUGUGUGUAACUGUUUACAAUGGUCUCCCUGCCUCUCACGGGCUGUGUUCCAGGAGAAUGCACAUAGAGAGGUUCUGUGGUCUCUGCUGUCGCCUGGUGCUGAAUCCUGAGUGGUUUCCCCACUGAGGACCCUGUGACCCUGUGACCCUUGGCCCCUCCCUUAUUGUGCACACUCAGCACCCCAUCUUCCAAGCCUUUCUUCAUCCCCCACCUUCUUUUGGGAAGGGGUGGCUCUUGCGGUCGCACUAGUGUGGAAUUCUCGGGUGUCAAGG
B3: ENSMUSG00000090935.767|Synj2bp (ssRNA)
RNA: GGGAGUUCUACAGUCCGACGAUCGCUUCGAUAUCCGCAUGCUAAUUUUAAAAAUCAGUUUACUUUCAUCUUUUCUCUUUAGGCUUUCAAUAAAGACCAGAAGGACUGAUAGACAGCUAGAGAGGAUCGUGUAGGCAUCCAGAUUAGAAUGGAAGAAUCCAUUGAACAAUCUGAGAAAACUAAUCAGGUGUUGUUUUAAUCACAUUAGUUUUAAGUUAGAUACAUGCUCUUUGUAGUAUUUUGGGUUUUAUUGUGCAAAUAAGCAAUUAAAAUAUAUUUAGAAGCCAAGUAUAAUGGUACAUGUCUCUUGCGGUCGCACUAGUGUGGAAUUCUCGGGUGUCAAGG
B4: ENSMUSG00000058297.24|Spock2 (ssRNA)
RNA: GGGAGUUCUACAGUCCGACGAUCGCUUCGAUAUCCGCAUGCUAGCCAGAAAGACAGGCCAGAAGAGACCUGGACAACAGCAGGCAACUUAGCAAAUGGAUCCGGAAGUCAGUGCGGAGGACCCUGGCUCCAGUGGGGGAGGACUGGGGAGUGUGGCUUGUGUGUAUGUGUGAUAUGAGAUGUGUGUGUAUGAUGUGAGAUGUGAGUGUGUGAUGUGAGAUGUGUGUAUGUGAGAUGUGUGUGUGUGUGUGUGUGUGUGUGAUGUGAGUCACCCAAAGGUCCCUAUGUUAUUGAUUUUCAAAUGCUCUUGCGGUCGCACUAGUGUGGAAUUCUCGGGUGUCAAGG
B5: ENSMUSG00000058297.23|Spock2 (ssRNA)
RNA: GGGAGUUCUACAGUCCGACGAUCGCUUCGAUAUCCGCAUGCUACCGACGGCCAGAAAGACAGGCCAGAAGAGACCUGGACAACAGCAGGCAACUUAGCAAAUGGAUCCGGAAGUCAGUGCGGAGGACCCUGGCUCCAGUGGGGGAGGACUGGGGAGUGUGGCUUGUGUGUAUGUGUGAUAUGAGAUGUGUGUGUAUGAUGUGAGAUGUGAGUGUGUGAUGUGAGAUGUGUGUAUGUGAGAUGUGUGUGUGUGUGUGUGUGUGUGUGAUGUGAGUCACCCAAAGGUCCCUAUGUUAUUGAUUUUCUCUUGCGGUCGCACUAGUGUGGAAUUCUCGGGUGUCAAGG
B6: ENSMUSG00000058297.26|Spock2 (ssRNA)
RNA: GGGAGUUCUACAGUCCGACGAUCGCUUCGAUAUCCGCAUGCUAGGCCAGAAGAGACCUGGACAACAGCAGGCAACUUAGCAAAUGGAUCCGGAAGUCAGUGCGGAGGACCCUGGCUCCAGUGGGGGAGGACUGGGGAGUGUGGCUUGUGUGUAUGUGUGAUAUGAGAUGUGUGUGUAUGAUGUGAGAUGUGAGUGUGUGAUGUGAGAUGUGUGUAUGUGAGAUGUGUGUGUGUGUGUGUGUGUGUGUGAUGUGAGUCACCCAAAGGUCCCUAUGUUAUUGAUUUUCAAAUGCACACUUUCACACUCUUGCGGUCGCACUAGUGUGGAAUUCUCGGGUGUCAAGG
B7: ENSMUSG00000058297.22|Spock2|119:123;127:140;149:160;174:180;189:198;204:229 (ssRNA)
RNA: GGGAGUUCUACAGUCCGACGAUCGCUUCGAUAUCCGCAUGCUAAGGGUGCCGACGGCCAGAAAGACAGGCCAGAAGAGACCUGGACAACAGCAGGCAACUUAGCAAAUGGAUCCGGAAGUCAGUGCGGAGGACCCUGGCUCCAGUGGGGGAGGACUGGGGACACACGCUACACACAUACACACAUAUGAGAACACACACAUACAUGUGAGAUGUGACACACACAUGUGAGAACACACAUACUGAGAACACACACACACACACACACACACACAUGUGAGUCACCCAAAGGUCCCUAUGUUAUUCUCUUGCGGUCGCACUAGUGUGGAAUUCUCGGGUGUCAAGG
B8: ENSMUSG00000058297.23|Spock2|113:117;121:134;143:154;168:174;183:192;198:223 (ssRNA)
RNA: GGGAGUUCUACAGUCCGACGAUCGCUUCGAUAUCCGCAUGCUACCGACGGCCAGAAAGACAGGCCAGAAGAGACCUGGACAACAGCAGGCAACUUAGCAAAUGGAUCCGGAAGUCAGUGCGGAGGACCCUGGCUCCAGUGGGGGAGGACUGGGGACACACGCUACACACAUACACACAUAUGAGAACACACACAUACAUGUGAGAUGUGACACACACAUGUGAGAACACACAUACUGAGAACACACACACACACACACACACACACAUGUGAGUCACCCAAAGGUCCCUAUGUUAUUGAUUUUCUCUUGCGGUCGCACUAGUGUGGAAUUCUCGGGUGUCAAGG
B9: ENSMUSG00000058297.26|Spock2|95:99;103:116;125:136;150:156;165:174;180:205 (ssRNA)
RNA: GGGAGUUCUACAGUCCGACGAUCGCUUCGAUAUCCGCAUGCUAGGCCAGAAGAGACCUGGACAACAGCAGGCAACUUAGCAAAUGGAUCCGGAAGUCAGUGCGGAGGACCCUGGCUCCAGUGGGGGAGGACUGGGGACACACGCUACACACAUACACACAUAUGAGAACACACACAUACAUGUGAGAUGUGACACACACAUGUGAGAACACACAUACUGAGAACACACACACACACACACACACACACAUGUGAGUCACCCAAAGGUCCCUAUGUUAUUGAUUUUCAAAUGCACACUUUCACACUCUUGCGGUCGCACUAGUGUGGAAUUCUCGGGUGUCAAGG
B10: ENSMUSG00000058297.25|Spock2 (ssRNA)
RNA: GGGAGUUCUACAGUCCGACGAUCGCUUCGAUAUCCGCAUGCUAAAGACAGGCCAGAAGAGACCUGGACAACAGCAGGCAACUUAGCAAAUGGAUCCGGAAGUCAGUGCGGAGGACCCUGGCUCCAGUGGGGGAGGACUGGGGAGUGUGGCUUGUGUGUAUGUGUGAUAUGAGAUGUGUGUGUAUGAUGUGAGAUGUGAGUGUGUGAUGUGAGAUGUGUGUAUGUGAGAUGUGUGUGUGUGUGUGUGUGUGUGUGAUGUGAGUCACCCAAAGGUCCCUAUGUUAUUGAUUUUCAAAUGCACACUCUCUUGCGGUCGCACUAGUGUGGAAUUCUCGGGUGUCAAGG

target: TDP-43 (Homo sapiens, UniProt Q13148 1-414); experiment: RNA Bind-n-Seq with designed 260-mer pool; 25 mM Tris-HCl, 150 mM KCl, 3 mM MgCl2, BSA (printed 500 mg/mL), 20 units/mL SUPERase IN; pH not stated; 500 nM RNA pool, 1 h, 4 C; TDP-43 5, 50, 500 nM; high values mean tight binding; conditions: protein: recombinant; tags: SBP (GST cleaved off with PreScission; pGEX-GST-SBP)
In short: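 In 25 mM Tris-HCl, 150 mM KCl, 3 mM MgCl2, BSA and SUPERase IN, 500 nM of an in vitro-transcribed 260-nt 3′ UTR oligo pool was incubated for 1 h at 4 °C with SBP-tagged TDP-43 (5, 50 or 500 nM) captured on streptavidin beads. RNA remaining after washes was biotin-eluted, reverse transcribed, PCR-amplified and sequenced. Binding, R, is the bound-sample abundance of each oligo, normalized to mapped reads, divided by its abundance in input. Each duplicate used a separate, independent protein batch.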

Chain of TDP-43 (Q13148 whole entry): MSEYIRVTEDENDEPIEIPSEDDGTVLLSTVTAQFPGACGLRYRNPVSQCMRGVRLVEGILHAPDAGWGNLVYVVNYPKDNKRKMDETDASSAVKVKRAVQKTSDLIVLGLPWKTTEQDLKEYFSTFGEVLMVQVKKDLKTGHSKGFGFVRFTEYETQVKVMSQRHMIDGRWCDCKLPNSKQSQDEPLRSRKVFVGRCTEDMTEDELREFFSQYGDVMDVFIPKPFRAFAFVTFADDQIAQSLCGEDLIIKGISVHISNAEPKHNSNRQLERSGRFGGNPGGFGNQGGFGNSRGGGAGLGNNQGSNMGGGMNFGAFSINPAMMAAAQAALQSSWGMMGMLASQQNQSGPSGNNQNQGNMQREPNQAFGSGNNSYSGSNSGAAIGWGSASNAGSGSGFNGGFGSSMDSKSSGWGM

Row | Binder | binding signal
1 | B1 | 5.54 R (bound/input frequency ratio)
2 | B2 | 1.09 R (bound/input frequency ratio)
3 | B3 | 0.0267 R (bound/input frequency ratio)
4 | B4 | 9.99 R (bound/input frequency ratio)
5 | B5 | 6.74 R (bound/input frequency ratio)
6 | B6 | 6.34 R (bound/input frequency ratio)
7 | B7 | 2.11 R (bound/input frequency ratio)
8 | B8 | 4.42 R (bound/input frequency ratio)
9 | B9 | 3.09 R (bound/input frequency ratio)
10 | B10 | 6.77 R (bound/input frequency ratio)
